Only some compounds are listed: those with a hit (about 3.5% of all), similar ones and a draw of the others.
TEAD-YAP inh: TEAD-YAP interaction inhibition, primary screen, TEAD-YAP interaction inhibitor project, luminescence, HEK-TIYL cells. inhibition, % at 9.12 µM. TEAD-Gal4/YAP UAS-luciferase luminescence. 640,000 tested, 1.4% active; in the data active = inhibition above about 32%;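 note: 0% = median of test compound wells and 100% = reference inhibitor wells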
FBW7 act: FBW7 E3 ligase activators, primary screen, biochemical, AlphaScreen, human; normalized activity (activation), % at 26.1 µM; AID 1259310, 2017; AlphaScreen FBW7–phospho-cyclin E peptide binding, activator screen; 650,000 tested, 0.13% active; in the data active = normalized activity above about 1.9%;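 note: purified mutant Fbw7 with reduced substrate affinity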
MITF primary: MITF inhibitors, primary screen, biochemical, AlphaScreen, human; AlphaScreen MITF homodimerization, bead proximity signal; Microphthalmia-associated transcription factor (Homo sapiens), O75030; 650,000 tested, 0.91% active; inhibition, % at 2.6 µM; in the data active = inhibition above about 50%;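 note: 0% = vehicle wells with protein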
Target sequence (O75030 whole entry, looked up): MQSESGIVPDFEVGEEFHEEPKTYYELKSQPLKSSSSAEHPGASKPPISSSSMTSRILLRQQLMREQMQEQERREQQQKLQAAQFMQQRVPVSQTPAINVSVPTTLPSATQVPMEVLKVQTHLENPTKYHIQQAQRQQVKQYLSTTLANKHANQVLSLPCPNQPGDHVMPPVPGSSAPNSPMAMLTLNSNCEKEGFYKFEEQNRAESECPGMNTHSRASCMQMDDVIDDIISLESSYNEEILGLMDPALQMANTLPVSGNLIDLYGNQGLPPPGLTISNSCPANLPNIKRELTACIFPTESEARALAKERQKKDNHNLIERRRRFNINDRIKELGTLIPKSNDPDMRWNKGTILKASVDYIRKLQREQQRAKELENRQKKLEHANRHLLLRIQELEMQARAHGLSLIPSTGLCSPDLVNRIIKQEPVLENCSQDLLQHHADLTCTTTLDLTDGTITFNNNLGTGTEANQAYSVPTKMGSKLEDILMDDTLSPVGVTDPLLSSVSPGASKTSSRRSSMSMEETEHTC
GPR151 ag: activators of human GPR151, primary screen, cell-based, PathHunter beta-arrestin, luminescence | G-protein coupled receptor 151 (Homo sapiens), Q8TDV0 | PathHunter beta-arrestin GPR151 cells | activation, % at 11.2 µM | 650,000 tested, 1% active; in the data active = activation above about 4.9%;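 note: 0% = median of compound wells and 100% = cells with positive control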
Numbers without * were called inactive.

SMILES | TEAD-YAP inh | FBW7 act | MITF primary | GPR151 ag
CCOC(=O)C1=C(C)N=c2s/c(=C/c3ccc(OCc4ccccc4Cl)cc3)c(=O)n2C1c1ccc(N(C)C)cc1 (stereo unspecified) | 0.0 | -0.2 | 0.6 | 0.2
O=C(N/C(=C\c1ccc(F)cc1)C(=O)N1CCOCC1)c1ccco1 | -4.2 | -0.1 | 2.8 | 0.1
CC(C)(C)CN1CCN(Cc2nc(-c3ccc(F)cc3)cs2)CC1CCO (stereo unspecified) | 44.1* | 0.0 | -0.3 | -2.1
Cc1cc(Br)ccc1OCC(=O)Nc1ccc(Cl)cn1 | -24.6 | 0.2 | 17.2 | 0.1
CCC(/C=C1\Sc2ccccc2N1CC)=C\c1sc2ccccc2[n+]1CC | 82.1* | -0.3 | 43.9 | 0.3
O=c1[nH]c(=O)n(-c2ccccc2F)c(O)c1/C=C1\C=CC=N1 | 57.2* | 0.0 | 12.7 | -0.1
Nc1cc(Br)c2c(c1)OCCO2 | 65.9* | -0.1 | 17.9 | -0.9
COc1ccccc1-n1c(SC)nc(O)cc1=O | 6.2 | 3.9* | 1.8 | -0.5
Cc1ccccc1NC(=O)C(=O)N/N=C/c1ccccc1O | 2.0 | -0.3 | 52.2* | 0.7
COc1ccc(N2CC(O)=C(c3nc4ccccc4[nH]3)C2=N)c(OC)c1 | -5.6 | -0.4 | 2.4 | 1.5
COc1ccc(C2C=C(c3ccc(C)cc3)Nc3ncnn32)c(OC)c1OC (stereo unspecified) | 47.0* | 0.1 | 15.1 | -0.1
CCOC(=O)c1c(Cl)nc(Cl)c(Cl)c1Nc1cccc(F)c1 | 44.1* | -0.1 | -10.0 | 0.7
COc1cc(Nc2cc(C)nc(N3CCN(c4ccccn4)CC3)n2)cc(OC)c1OC | 52.5* | -0.1 | 4.4 | 2.7
CC(C)Nc1cc(N(C)C)c2noc3c2c1C(=O)c1ccccc1-3 | 10.8 | -0.5 | 50.7* | 0.1
N#Cc1cc2cc3c(cc2nc1SCC(=O)NCc1ccccc1)OCCO3 | 36.2* | 0.0 | 11.2 | 2.1
O=C(Nc1ccccc1-c1nc2ccccc2[nH]1)C1CCCN1S(=O)(=O)c1ccc(Cl)cc1 (stereo unspecified) | -2.6 | -0.1 | -5.4 | 0.6
Nc1c(C(=O)Nc2ccc(F)cc2)nnn1-c1ccccc1 | -27.7 | 0.1 | -16.2 | -2.6
Cc1nc(C#N)c(N/N=C/c2ccc(N(C)C)cc2)o1 | 32.9* | -0.2 | 2.7 | -2.1
CCOC(=O)N1CCN(c2cc(Nc3ccc(OC)cc3)c3c4c(onc24)-c2ccccc2C3=O)CC1 | -0.1 | -0.4 | -5.8 | -0.3
Cc1ccccc1C(=O)Nc1ccccc1C(=O)Nc1ccccc1 | 21.9 | 0.3 | -2.4 | -0.1
CC(=O)N1CCN(c2nc(-c3ccccc3)c3cc(Cl)ccc3n2)CC1 | 2.6 | 0.1 | 12.7 | 0.9
CC(=O)c1[nH]c(C)c(C(=O)Nc2cc(Cl)ccc2C)c1C | -1.1 | 0.0 | 16.6 | 0.1
CCOC(=O)C1=C(C)NC(SC)=C(C#N)C1c1ccccc1 (stereo unspecified) | 47.3* | 0.0 | 4.8 | -1.0
C=CCNc1cc(-c2ccccc2)nc2ncnn12 | -3.4 | -0.1 | -2.1 | -0.1
Cc1ccc(-c2nc(-c3ccccn3)no2)cc1[N+](=O)[O-] | 54.7* | -0.1 | -2.2 | -6.9
SMILES | TEAD-YAP inh | FBW7 act | MITF primary | GPR151 ag
COc1ccc(C(=O)NC(=S)Nc2cccc(S(=O)(=O)N3CCOCC3)c2)cc1 | 44.2* | 0.6 | 5.7 | -1.9
O=C(NCCCO)c1ccc2nc(-c3ccco3)c(-c3ccco3)nc2c1 | 10.0 | -1.2 | 82.7* | -0.4
COc1cc(NC(=O)c2cccc(-n3cc(Nc4nnnn4-c4ccccc4)cn3)c2)ccc1N1CCOCC1 | 31.9* | 0.0 | 1.8 | -1.2
COc1ccc(CCNc2nc(-c3c(C)nn(C)c3C)ncc2C)cc1 | 2.6 | 0.4 | 11.3 | 2.0
CC(=O)N(Cc1ccc(F)cc1)C1=C(NCCc2ccccc2)C(=O)c2ccccc2C1=O | 59.8* | -0.3 | 15.2 | 2.4
CCN(CC)C(CNS(=O)(=O)c1ccc(C)cc1)c1ccccc1 (stereo unspecified) | -6.0 | 0.3 | -0.9 | 0.4
COc1ccc(CCNc2nc(Nc3ccc(N4CCOCC4)cc3)ncc2C)cc1 | 64.0* | -0.4 | 19.7 | 3.4
COC1CCN(c2ncn(-c3ccc(Nc4nccc(-c5cc(F)cc(N(C)C)c5)n4)cc3)n2)CC1 | 16.0 | 0.3 | 5.2 | 1.1
Fc1cnc(Nc2ccc(Cn3ccnc3)cc2)nc1-c1cc(N2CCOCC2)cc(C(F)(F)F)c1 | 40.5* | 0.1 | -283.9 | 2.4

Bioassay records from PubChem.
